C diff growth – inhibitors of Clostridium difficile growth; growth activity, negative = inhibition, % at 16 µg/mL (by protocol); AID 1259249; 0.25% of 86,000 active; Clostridium difficile clinical isolate growth, OD600, 24 h; stronger effect = lower value;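 active = mean growth activity at or below -80% and every replicate also at or below -80%; inconclusive = mean at or below -80% but some replicate above -80%; inactive = mean growth activity above -80%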;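 note: 0% = DMSO wells and -100% = levofloxacin 16 µg/mL wells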
T cruzi growth-1 – inhibitors of T. cruzi proliferation. T. cruzi beta-gal in NIH3T3, GalScreen luminescence, 90 h. 5.9% of 77,000 active. inhibition, % at 8.34 µM;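 active = mean inhibition above about 93%, with at least 55% of replicates each passing it, limit read from the data, passing the limit was not always enough; inconclusive = only one of those two conditions holds; inactive = neither condition holds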
Pf Dd2 growth – P. falciparum Dd2 growth inhibition | AID 1159554 | SYBR Green, 72 h; stronger effect = lower value | 2.3% of 94,000 active | activity change, % at 10 µM; in the data active = activity change below about -80%; inconclusive = no clear call, values can overlap the other calls
T cruzi growth-2 – Trypanosoma cruzi proliferation inhibition | 72% of 5,600 active | inhibition, % at 8.35 µM | T. cruzi beta-gal in NIH3T3, GalScreen luminescence, 90 h | shares compounds with T cruzi growth-1;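 active = mean replicate inhibition above about 95% and at least 55% of replicates individually reaching it, limit read from the data; inconclusive = only one of the two criteria is met; inactive = neither criterion is met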
T cruzi growth-3 – blocks T. cruzi growth in NIH3T3 host cells. shares compounds with T cruzi growth-1. T. cruzi beta-gal in NIH3T3, GalScreen luminescence, 90 h. inhibition, % at 2.09 µM. 21% of 5,600 active. AID 651740;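 active = mean inhibition above about 95%, with at least 55% of replicates also reaching it, limit read from the data; inconclusive = meets just one of the two conditions; inactive = meets neither condition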;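 note: plate controls were neutral control median for no effect and positive control median for full effect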
3T3 cytotox – kills mouse NIH/3T3 fibroblasts; shares compounds with T cruzi growth-1; NIH/3T3 viability, CellTiter-Glo ATP luminescence, 90 h; cytotoxicity (signal decrease), % at 8.35 µM; 14% of 5,600 active;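 active = mean signal decrease across replicates above about 35% based on untreated-well scatter, with enough replicates individually passing, limit read from the data; inconclusive = no rule stated though some were filed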;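 note: 0% = median of neutral control wells and 100% = median of positive control wells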
NIH3T3 tox 2 – NIH/3T3 (mouse) viability loss; shares compounds with T cruzi growth-1; NIH/3T3 viability, CellTiter-Glo ATP luminescence, 90 h; inhibition, % at 24.9 µM; 56% of 5,600 active; AID 651744;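 active = mean loss of cell viability signal at or above a set limit, and enough replicates individually reaching it; inconclusive = meets only the mean limit or only the replicate share; inactive = meets neither condition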;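 note: 0% = median of neutral control wells and 100% = median of positive control wells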
* = called active by the depositor; ? = inconclusive; / = not tested or not shown. An excerpt weighted towards active compounds, which were near 6.8% of everything screened.

SMILES	C diff growth	T cruzi growth-1	Pf Dd2 growth	T cruzi growth-2	T cruzi growth-3	3T3 cytotox	NIH3T3 tox 2
CCCN1[C@H](C(=O)OC)[C@@H](CO)[C@@H]2Cn3c(ccc(-c4ccccc4)c3=O)[C@@H]21	10	14	-23	/	/	/	/
C[C@H]1CCCCO[C@@H](CN(C)S(=O)(=O)c2ccccc2)[C@@H](C)CN([C@@H](C)CO)C(=O)c2cc(NC(=O)Nc3ccc(C(F)(F)F)cc3)ccc2O1	-7	100*	-83*	100*	113*	19	8
O=C(C[C@H]1C=C[C@@H](NC(=O)C2CC2)[C@H](CO)O1)NCc1ccncc1	3	/	17	/	/	/	/
COc1ccc2c3c([nH]c2c1)[C@H](CO)N(C(=O)CN(C)C)CC31CN(CC2CCOCC2)C1	4	/	10	/	/	/	/
CO[C@@H]1CN(C)C(=O)c2ccc(NS(=O)(=O)c3ccccc3)cc2OC[C@H](C)N(Cc2ccccn2)C[C@H]1C	1	/	27	/	/	/	/
COc1ccc2c3c([nH]c2c1)[C@H](CO)N(S(=O)(=O)c1ccc(C)cc1)CC31CN(C(=O)Cc2cccnc2)C1	1	/	-77	/	/	/	/
O=C(C[C@H]1CC[C@@H]2[C@H](COC[C@@H](O)CN2CCC(F)(F)F)O1)N1CCC(Cc2ccccc2)CC1	-8	?	-2	37	-24	-13	2
CNC[C@@H]1Oc2ccc(NC(=O)NC3CCCCC3)cc2CC(=O)N([C@H](C)CO)C[C@H]1C	-7	119*	48	22	-25	10	-13
CC(C)C#Cc1ccc([C@H]2[C@@H](C#N)N(C(=O)C3CCC3)[C@H]2CO)cc1	1	98*	-61	100*	88	0	37*
COc1ccc(S(=O)(=O)N2C[C@@H](O)COC[C@@H]3O[C@H](CC(=O)N(C)C)CC[C@H]32)cc1	0	-60	29	/	/	/	/
COc1cccc(NC(=O)C[C@@H]2CC[C@H]3[C@H](COc4ccc(NC(=O)C5CCCCC5)cc4C(=O)N3C)O2)c1	2	70	-26	/	/	/	/
CCC(=O)N1C[C@@H](C)[C@@H](OC)CN(C)C(=O)c2cc(NC(=O)Nc3cccc(F)c3)ccc2OC[C@@H]1C	/	17	-18	/	/	/	/
COc1ccc(NC(=O)N(C)C[C@@H]2Oc3ccc(NC(=O)CCN4CCOCC4)cc3CC(=O)N([C@H](C)CO)C[C@@H]2C)cc1	3	/	-2	/	/	/	/
C[C@H]1CCCCO[C@@H](CN(C)Cc2ccc(Cl)c(Cl)c2)[C@@H](C)CN([C@@H](C)CO)C(=O)c2cc(NC(=O)Nc3ccc(C(F)(F)F)cc3)ccc2O1	5	70	-78	/	/	/	/
C[C@@H]1CN([C@@H](C)CO)C(=O)c2cc(NC(=O)Nc3cccc4ccccc34)ccc2O[C@@H](C)CCCCO[C@H]1CN(C)C(=O)c1ccccc1	-4	41	3	/	/	/	/
N#Cc1ccc(-c2ccc([C@H]3[C@@H](CO)N4CCCCN(C(=O)Nc5ccc(F)cc5)C[C@@H]34)cc2)cc1	6	100*	-7	112*	63	-8	15
COc1ccc(CN2C[C@@H](C)[C@H](OC)CN(C)C(=O)c3ccc(NC(C)=O)cc3OC[C@H]2C)cc1	-1	/	-4	/	/	/	/
COCC(=O)N1[C@H](C#N)[C@H](c2ccc(-c3cccc(F)c3)cc2)[C@@H]1CO	14	33	-2	/	/	/	/
Cc1ccc(-c2ccc3c(c2)O[C@H](CN(C)Cc2ccc(F)cc2)[C@@H](C)CN([C@H](C)CO)S3(=O)=O)cc1	-8	98*	-66	102*	100*	46*	104*
C[C@@H]1CN([C@@H](C)CO)S(=O)(=O)c2ccc(C#C[C@@H](C)O)cc2O[C@H]1CN(C)Cc1cccnc1	-6	36	-20	/	/	/	/
C[C@@H]1CCCCO[C@@H](CN(C)CC2CC2)[C@H](C)CN([C@@H](C)CO)C(=O)c2cc(NC(=O)Nc3cccc4ccccc34)ccc2O1	0	39	-67	/	/	/	/
O=C(NC[C@H]1N[C@H](CO)[C@@H]1c1ccc(-c2ccccc2F)cc1)c1ccccc1	36	?	2	96*	11	2	105*
O=C(Nc1ccccc1)[C@@H]1[C@@H](CO)[C@@H]2Cn3c(cccc3=O)[C@H]1N2Cc1ccncc1	-3	100*	2	?	13	-1	4
C[C@@H]1CCCCO[C@H](CN(C)C(=O)c2ccccc2)[C@H](C)CN([C@@H](C)CO)C(=O)c2cc(NC(=O)CCCCCC(=O)Nc3ccccc3N)ccc2O1	-1	99*	-47	107*	103*	5	2
CO[C@H]1CN(C)C(=O)c2cc(NS(=O)(=O)c3ccc(C)cc3)ccc2OC[C@H](C)N(C)C[C@H]1C	/	52	-9	/	/	/	/
SMILES	C diff growth	T cruzi growth-1	Pf Dd2 growth	T cruzi growth-2	T cruzi growth-3	3T3 cytotox	NIH3T3 tox 2
C[C@H](CO)N1C[C@H](C)[C@@H](CN(C)S(=O)(=O)c2ccc(Cl)cc2)OCCCC[C@H](C)Oc2ccc(NS(=O)(=O)c3ccccc3)cc2C1=O	-3	/	-67	/	/	/	/
N#C[C@H]1[C@H](c2ccc(C3=CCCCC3)cc2)[C@@H](CO)N1C(=O)c1cccc(F)c1	2	98*	-5	100*	40	10	45*
CO[C@@H](CN(C)S(=O)(=O)c1cccc(Cl)c1)[C@H](C)CN([C@@H](C)CO)S(=O)(=O)c1cccc(Cl)c1	/	110*	-13	93	38	49*	72*
COc1ccc(S(=O)(=O)Nc2ccc3c(c2)C(=O)N([C@H](C)CO)C[C@H](C)[C@H](CN(C)S(=O)(=O)c2ccc(F)cc2)OCCCC[C@@H](C)O3)cc1	11	-2	14	/	/	/	/
C[C@@H]1CCCCO[C@H](CN(C)Cc2ccc(Cl)c(Cl)c2)[C@@H](C)CN([C@H](C)CO)C(=O)c2cc(NC(=O)Nc3ccc(F)cc3)ccc2O1	/	102*	-3	?	108*	21	8
COc1ccc(S(=O)(=O)N(C)C[C@H]2Oc3ccc(NC(=O)Nc4cccc5ccccc45)cc3CC(=O)N([C@H](C)CO)C[C@@H]2C)cc1	6	-27	-33	/	/	/	/
C[C@H](CO)N1C[C@H](C)[C@H](CN(C)Cc2ccccc2)Oc2cc(C#CC(C)(C)O)ccc2S1(=O)=O	-5	60	-16	/	/	/	/
COc1ccc(-c2ccc3c(c2)O[C@H](CN(C)C(=O)Nc2ccccc2F)[C@H](C)CN([C@@H](C)CO)S3(=O)=O)cc1	-8	96*	-22	105*	63	19	72*
C[C@H]1CN([C@@H](C)CO)S(=O)(=O)c2ccc(C#CCN(C)C)cc2O[C@@H]1CN(C)Cc1ccccc1	0	108*	-44	105*	93	31	105*
O=C(C1=C[C@@H](c2ccc(C(F)(F)F)cc2)C[C@@H](OCc2ccc(CO)cc2)O1)N1CCCCCCC1	9	/	/	/	/	/	/
O=C(C[C@@H]1CC[C@@H](NC(=O)c2ccncc2)[C@@H](CO)O1)Nc1ccccc1	2	35	16	/	/	/	/

Screening data (PubChem BioAssay)
